{"source": "PubChem BioAssay (NCATS)", "note": "Results filed as inconclusive are left out. Entries that show only a call come without a potency. Calls of active or inactive are those of the source. Calls come from the whole dose curve; as a rule, active = well fitted inhibition curve with a large enough effect; inconclusive = small, poorly fitted or top-dose-only effect; inactive = no such curve, though single readings can be large or run the other way. Potency is the fitted concentration of half-maximal effect.", "data": [{"experiment": "qHTS assay for measurement of the activity of small molecule inhibitors on Zika virus induced Caspase-3 activity in human iPSC derived neural progenitor cells (hNPCs) (AID 1224857); note: nearly all actives have a fitted effect of over 65% in size", "details": "hNPCs ZIKV-induced caspase-3/7, Caspase-Glo luminescence, 6 h; series mostly up to 45.7 µM", "text": "National Center for Advancing Translational Sciences [NCATS]\nJohns Hopkins University School of Medicine\nIncrease in the Caspase-3 activity indicates an activation of apoptosis cell death pathway caused by Zika virus infection in certain types of neuronal cells including human neural progenitor cells (hNPCs), astrocytes, and astrocytoma cell line (SNB-19). This cell-based caspase-3 activity assay measures the increased caspase-3 activity in the human iPSC derived neural progenitor cells (hNPCs) after a 6-hour Zika virus infection with a luminescence readout. A decrease in the luminescence signal in this assay by small molecule treatment indicates an inhibitory effect of that small molecule on the Zika virus induced caspase-3 activity that may correlate with its effect on reduction of Zika virus caused cell death.\nThe medium for hNPCs consists of DMEM/F12, N2 supplement (ThermoFisher, Cat.# 17502048), NEAA (ThermoFisher, Cat. # 11140050), 2 ug/ml heparin, 2 uM cyclopamine, and B27 (ThermoFisher, Cat. # 17504044). A Caspase-Glo 3/7 assay kit (catalog number G8092; Promega, Madison, WI) was used to detect caspase-3 activity induced by Zika virus infection in human cells. The reagent mixture was reconstituted as described in the protocol from the manufacturer. Polystyrene tissue culture treated and PDL coated white plates were obtained from Greiner Bio-One (Monroe, NC). Cells were seeded in 384- or 1536-well assay plates and cultured at 37 C with 5% CO2 for 16 to 20 hours. The typical cell seeding density in the 1536-well plate assay is 350 cells/well in 3 ul medium for hNPCs in tissue culture treated plates. Compounds were added to cells and incubated for one hour before addition of ZIKV solution to cells (2 FFU/cell). After incubation at 37 C with 5% CO2 for 6 hours, the reagent mixture of Caspase-Glo 3/7 assay kit was added to each well, followed by incubation at room temperature for 30 minutes. The luminescence intensity of the assay plates was measured using a ViewLux plate reader (PerkinElmer). Data were normalized by using the cell-containing wells without ZIKV as a negative control (0% induction of caspase 3/7 activity) and wells containing ZIKV infected cells (Caspase-3 activity induced) as a positive control (100% induction of caspase 3 activity). The percentage inhibitions of the increased Caspase-3 activity by small molecule inhibitors were then calculated.", "values": [{"smiles": "CC(=O)O[C@@]12CO[C@H]1C[C@H](O)[C@@]1(C)C(=O)[C@H](O)C3=C(C)[C@@H](O)C[C@@](O)([C@@H](OC(=O)c4ccccc4)[C@@H]21)C3(C)C", "Potency": "inactive"}, {"smiles": "C[C@@H]1CC[C@@]2(OC1)O[C@H]1C[C@H]3[C@@H]4CC=C5C[C@@H](O[C@@H]6O[C@H](CO)[C@@H](O[C@@H]7O[C@@H](C)[C@H](O)[C@@H](O)[C@@H]7O)[C@H](O)[C@@H]6O[C@@H]6O[C@@H](C)[C@H](O)[C@@H](O)[C@@H]6O)CC[C@]5(C)[C@@H]4CC[C@]3(C)[C@@H]1[C@H]2C", "Potency": "inactive"}, {"smiles": "CC(C)NCC(O)c1ccc([N+](=O)[O-])cc1", "note": "(stereo not given)", "Potency": "inactive"}, {"smiles": "CC(C)NC(C)Cc1ccc(I)cc1", "note": "(stereo not given)", "Potency": "inactive"}, {"smiles": "CC(C)[C@H]1CN[C@H](C(=O)O)[C@H]1CC(=O)O", "Potency": "inactive"}, {"smiles": "NC(CP(=O)(O)O)C(=O)O", "note": "(stereo not given)", "Potency": "inactive"}, {"smiles": "CC(Cc1ccc(O)cc1)NCC(O)c1cc(O)cc(O)c1", "note": "(stereo not given)", "Potency": "inactive"}, {"smiles": "CC[N+]1(CCOC(=O)C(O)(c2ccccc2)c2ccccc2)CCCCC1", "Potency": "inactive"}, {"smiles": "C[C@@H]1O[C@@H](O[C@@H]2C=C3CC[C@@H]4[C@@H](CC[C@]5(C)[C@H](c6ccc(=O)oc6)CC[C@@]45O)[C@@]3(C)CC2)[C@H](O)[C@H](O)[C@H]1O", "Potency": "inactive"}, {"smiles": "O=[N+]([O-])c1cc([N+](=O)[O-])c2ccccc2c1", "Potency": "inactive"}, {"smiles": "CCCCc1ccc(C(=O)O)nc1", "Potency": "inactive"}, {"smiles": "CCc1c(C(=O)C(N)=O)c2c(OCC(=O)O)cccc2n1Cc1ccccc1", "Potency": "inactive"}, {"smiles": "O=C1CCCN1CC#CCN1CCCC1", "Potency": "inactive"}, {"smiles": "O=c1[nH]c2ccc(Cl)cc2c(N[C@@H]2CN3CCC2CC3)c1-c1nc2ccccc2[nH]1", "Potency": "inactive"}, {"smiles": "Clc1ccc(C(c2ccc(Cl)cc2)n2cc[n+](CC(OCc3ccc(Cl)cc3Cl)c3ccc(Cl)cc3Cl)c2)cc1", "note": "(stereo not given)", "Potency": "inactive"}, {"smiles": "N=c1c2c(-c3ccccc3)c(-c3ccccc3)n(Cc3ccccc3)c2ncn1C1CCC(O)CC1", "note": "(stereo not given)", "Potency": "inactive"}, {"smiles": "CC1=C(O)C(=O)C=C2C1=CC=C1[C@@]2(C)CC[C@@]2(C)[C@@H]3C[C@](C)(C(=O)O)CC[C@]3(C)CC[C@]12C", "Potency": "inactive"}, {"smiles": "CC(C)Oc1cccc(NC(=O)c2ccccc2C(F)(F)F)c1", "Potency": "inactive"}, {"smiles": "CC(C)N[C@@H]1CCn2c(=O)[nH]c3cccc(c32)[C@@H]1O", "Potency": "16.6 µM (active)"}, {"smiles": "CCOP(=O)(NC(C)C)Oc1ccc(SC)c(C)c1", "note": "(stereo not given)", "Potency": "inactive"}, {"smiles": "O=c1cccc2n1CC1CNC[C@H]2C1", "Potency": "inactive"}, {"smiles": "COCC1(CO)C(=O)C2CCN1CC2", "note": "(stereo not given)", "Potency": "inactive"}, {"smiles": "CS(=O)(=O)c1ccc(C(=O)C2C(=O)CCCC2=O)c([N+](=O)[O-])c1", "Potency": "inactive"}, {"smiles": "CO[C@H]1CCC(O[C@H]2C[C@H]([C@]3(C)CC[C@]4(C[C@H](O)[C@@H](C)[C@@H]([C@@H](C)C=C(C)C(=O)[C@H](C)C[C@H](C)C(=O)O)O4)O3)O[C@]3(O[C@@H]([C@H]4O[C@@](O)(CO)[C@H](C)C[C@H]4C)C[C@H]3C)[C@H]2C)O[C@H]1C", "note": "(stereo not given in full)", "Potency": "inactive"}, {"smiles": "N#C[C@H](O[C@@H]1O[C@H](CO[C@@H]2O[C@H](CO)[C@H](O)[C@H](O)[C@H]2O)[C@H](O)[C@H](O)[C@H]1O)c1ccccc1", "Potency": "inactive"}, {"smiles": "NC(N)=NOCCC(N)C(=O)O", "note": "(stereo not given)", "Potency": "inactive"}, {"smiles": "O=C(Cc1ccc(Cl)c(Cl)c1)N1CCCCC1CN1CCCC1", "note": "(stereo not given)", "Potency": "inactive"}, {"smiles": "NC(=NCCC[C@H](N)C(=O)O)N[N+](=O)[O-]", "Potency": "inactive"}, {"smiles": "CCCCOC(=O)c1ccccc1C(=O)OCc1ccccc1", "Potency": "inactive"}, {"smiles": "NCCc1c[nH]c2ccc(O)cc12", "Potency": "inactive"}, {"smiles": "O=C(Nc1ccncc1)C(=O)c1cn(Cc2ccc(Cl)cc2)c2ccccc12", "Potency": "inactive"}, {"smiles": "CC1(N2CCC(n3c([C@@H]4CCCNC4)nc4ccccc43)CC2)CCCCCCC1", "Potency": "inactive"}, {"smiles": "C1CCC(NC2CCCCC2)CC1", "Potency": "inactive"}, {"smiles": "CCCN1CCO[C@@H]2c3cc(O)ccc3OC[C@H]21", "Potency": "inactive"}, {"smiles": "O=C(N[C@H]1CN2CCC1CC2)c1ccc(Cl)cc1", "Potency": "inactive"}, {"smiles": "O=S(=O)(c1ccc(Cl)cc1)c1ccc(Cl)cc1", "Potency": "inactive"}, {"smiles": "C#CC1(O)CCC2C3CCC4=CC(=O)CCC4(C)C3CCC21C", "note": "(stereo not given)", "Potency": "inactive"}, {"smiles": "Nc1ccc(N=Nc2ccccc2)cc1", "Potency": "28.2 µM (active)"}, {"smiles": "C[C@@H]1CC[C@H]2[C@@H](C)C(=O)O[C@@H]3O[C@@]4(C)CC[C@H]1[C@]32OO4", "Potency": "inactive"}, {"smiles": "O=C(O)CNC(=O)c1c(O)c2ccccc2n(Cc2ccccc2)c1=O", "Potency": "inactive"}]}]}
